hcDAF-12 act – activates DAF-12 receptor from parasite H. contortus | HEK293 hcDAF-12 lit1-tk-luc reporter, luminescence; 0% DMSO, 100% Δ7-dafachronic acid | activation, % at 6.8 µM | actives 1.4% (n = 370,000) | AID 652067;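 active = activation above the mean of all tested compounds plus 3 SD, cut at about 5.5% in these data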
DAX1 inh-1 – DAX1 (NR0B1) inhibition, primary screen; actives 1.1% (n = 370,000); inhibition, % at 6.8 µM; HEK293T StAR-luciferase reporter, SF-1/DAX-1 repression relief; AID 652010;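 active = inhibition above the mean over all tested compounds plus 3 SD, cut at about 3.6% in these data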;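 note: higher inhibition means more luminescence from relief of DAX-1 repression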
DAX1 inh-2 – inhibitors of human orphan nuclear receptor DAX1 (NR0B1); P51843; HEK293 Gal4-DAX1 luciferase reporter, luminescence; inhibition, % at 6.75 µM; actives 0.99% (n = 340,000);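 active = inhibition above the mean over all tested compounds plus 3 SD, cut at about 4.2% in these data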;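 note: inhibition shows as a rise in luminescence from relieved DAX1 repression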
ssDAF-12 act – S. stercoralis DAF-12 activation, primary screen; actives 1% (n = 370,000); HEK293 ssDAF-12/GRIP1 lit1-tk-luc reporter, luminescence; % of 3 µM dafachronic acid response; activation, % at 6.8 µM;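 active = activation above the mean over all tested compounds plus 3 SD, cut at about 0.9% in these data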
SMARCA2 activ – activators of SMARCA2 function | AID 652017 | activation, % at 9.1 µM | actives 1% (n = 370,000) | MG213 cells, MMTV-luciferase reporter, dexamethasone, overnight; in the data active = activation above about 7.8%
hgDAF12 agonist – agonists of H. glycines DAF-12 nuclear receptor | HEK293 GAL4-hgDAF12 UAS-luciferase reporter, agonist luminescence; normalized to butyrate control | activation, % at 6.8 µM | actives 1.8% (n = 370,000);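 active = activation above a cutoff set at the mean of all screened compounds plus 3 SD, cut at about 10% in these data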
DAX1 conf – confirmation of human DAX1 (NR0B1) inhibitors. HEK293T StAR-promoter luciferase reporter, SF-1/DAX-1 repression. shares compounds with DAX1 inh-1. inhibition, % at 6.8 µM. actives 87% (n = 2,400). AID 652134;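 active = inhibition above the average of every tested compound plus 3 SD, cut at about 3.8% in these data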;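 note: active compounds raise luminescence by relieving repression of the StAR reporter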
Target sequence (P51843 whole entry, looked up): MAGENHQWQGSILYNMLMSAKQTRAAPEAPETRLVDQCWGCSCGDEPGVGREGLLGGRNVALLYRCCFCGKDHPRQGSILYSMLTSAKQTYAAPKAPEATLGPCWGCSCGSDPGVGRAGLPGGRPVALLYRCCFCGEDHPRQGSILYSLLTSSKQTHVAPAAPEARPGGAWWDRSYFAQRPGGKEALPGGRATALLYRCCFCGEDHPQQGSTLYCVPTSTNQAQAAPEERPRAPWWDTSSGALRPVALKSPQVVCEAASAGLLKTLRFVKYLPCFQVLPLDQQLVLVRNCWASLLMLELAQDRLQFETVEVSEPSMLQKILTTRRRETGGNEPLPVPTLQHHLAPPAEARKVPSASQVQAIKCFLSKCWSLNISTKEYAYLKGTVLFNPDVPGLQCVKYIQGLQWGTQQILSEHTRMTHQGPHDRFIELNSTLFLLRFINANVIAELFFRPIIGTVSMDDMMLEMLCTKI
SF1 AF2mut Luc – nonselective inhibitor or artifact in SF-1 mutant DAX1 counter-screen | shares compounds with DAX1 inh-1 | HEK293 StAR-luciferase, SF-1 AF2 mutant, luminescence | inhibition, % at 6.8 µM | actives 78% (n = 2,400) | AID 652136;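 active = inhibition above the mean of all tested compounds plus 3 SD, cut at about 3% in these data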
Large screens that a line does not name were inactive (follow-up assays come after a bar, where shown). In the library only some 4.8% were active in any assay of this set; here they are far more common.

COc1cc(C(=O)c2cc3c(cc2C)OCO3)cc(OC)c1OC	DAX1 inh-1 6.5 (no result: DAX1 inh-2) | DAX1 conf 12.8 | SF1 AF2mut Luc inactive
CCN(CC)CCCn1c2c(c(SCC(=O)Nc3ccc(F)c(F)c3)nc1=O)CCC2	DAX1 inh-1 4.7 | DAX1 conf inactive | SF1 AF2mut Luc inactive
O=C1CN(C(=O)c2ccccc2)C(c2ccccc2)c2cc(F)ccc2N1 (configuration not stated)	none
Cc1ccc(NC(=O)COC(=O)c2ccccc2Cl)cc1S(=O)(=O)N(C)C	none
c1ccc(CNc2ccc3ccccc3n2)nc1	hcDAF-12 act 8.0, DAX1 inh-1 7.9, ssDAF-12 act 1.0, hgDAF12 agonist 15 | DAX1 conf 12 | SF1 AF2mut Luc 8.2
COc1cccc(C#Cc2c(C=O)n(C)c3ccccc23)c1	none
COc1cc(Cl)ccc1OCc1cc(C(=O)N2C[C@@H]3CCC[C@H]2C3)no1	DAX1 inh-1 5.2 | DAX1 conf 7.5 | SF1 AF2mut Luc 4.9
COc1ccc(CN2CCN(C(=O)c3ccco3)CC2)cc1	none
CCOC(=O)c1oc2ccccc2c1NC(=O)c1ccc(Cl)s1	none
Cc1cccc(NC(=O)CSc2cccc3cccnc23)c1C	none
COc1ccc(NC(=O)Nc2ccc3c(c2)CCC3)cc1OC	none
CC(C)(C)n1cnc2cc(NC(=O)c3cccs3)ccc21	DAX1 inh-1 5.6 | DAX1 conf 8.6 | SF1 AF2mut Luc 5.9
O=C(c1ccc(-c2ccccc2Cl)o1)N1CCCCCCC1	DAX1 inh-1 5.4, hgDAF12 agonist 10.8 | DAX1 conf 8.4 | SF1 AF2mut Luc 6.1
CN(CC(=O)NCCC1=CCCCC1)S(=O)(=O)c1ccc2c(c1)CCC(=O)N2	none
CC1(C)Cc2cccc(OCC(=O)NCCc3ccccc3)c2O1	DAX1 inh-1 5.1 | DAX1 conf 4.5 | SF1 AF2mut Luc 3.1
COc1ccc(COC(=O)c2cc([N+](=O)[O-])ccc2N2CCOCC2)cc1F	DAX1 inh-1 4.5 | DAX1 conf 13.4 | SF1 AF2mut Luc inactive
O=C(Nc1ccc2ccccc2c1)c1cccnc1	DAX1 inh-1 4.7 | DAX1 conf 11 | SF1 AF2mut Luc 7.7
CN[C@H]1CCc2cc(OC)c(OC)c(OC)c2-c2ccc(OC)c(=O)cc21	DAX1 inh-1 6.8 | DAX1 conf 19 | SF1 AF2mut Luc inactive
O=C(Nc1ccc(-c2nc3cccnc3s2)cc1)C1CCCO1 (configuration not stated)	none
COc1ccc(C(=O)O/N=C2\C(=O)N(C)c3ccccc32)cc1	none
COCCCNC(=O)c1ccc(CS(=O)(=O)c2cccc(C(F)(F)F)c2)o1	none
NNC(=O)CNC(=O)c1ccccc1F	none
Cc1cc(Cl)c2oc(C(=O)N(C)C3CCOC3)c(C)c2c1 (configuration not stated)	DAX1 inh-1 6.6 | DAX1 conf 7.5 | SF1 AF2mut Luc inactive
COc1ccc(/C(C)=N/Nc2nncc3ccccc23)cc1	none
O=C(NC(=S)Nc1ccc(N2CCOCC2)cc1)c1ccc2c(c1)OCCO2	none
COc1cc(Cl)ccc1OCc1cc(C(=O)N2C[C@H]3CC[C@H]2C3)no1	DAX1 inh-1 5.5 | DAX1 conf 4.7 | SF1 AF2mut Luc 4.0
Nc1ccc(CSc2ccc(Cl)cc2)c(Cl)c1	DAX1 inh-1 7.3, hgDAF12 agonist 11.0 | DAX1 conf 12.6 | SF1 AF2mut Luc 7.6
Cc1ccc(C)c(NCc2n[nH]c(=S)n2-c2ccccc2)c1	none
COc1cc(C(=O)NCCC2=CCCCC2)cc(OC)c1OC	none
COc1cc(C)ccc1OCc1cc(C(=O)N2C[C@H]3CC[C@H]2C3)no1	none
Cc1ccc2cc3cc(C(=O)NC4CCCCC4)oc3nc2c1	DAX1 inh-1 5.5 | DAX1 conf inactive | SF1 AF2mut Luc inactive
CC(OC(=O)Cc1n[nH]c(=O)c2ccccc12)C(=O)Nc1ccccc1[N+](=O)[O-] (configuration not stated)	none
CC(=O)c1ccc(-n2ccnc2)cc1	none
CN(C(=O)c1cc(COc2c(F)cccc2F)on1)C1CCOC1 (configuration not stated)	DAX1 inh-1 5.1 | DAX1 conf inactive | SF1 AF2mut Luc inactive
CCCCc1nnc(NC(=O)C2=COCCO2)s1	DAX1 inh-1 7.3, ssDAF-12 act 1.0 | DAX1 conf 7.3 | SF1 AF2mut Luc 5.6
Cc1ccc(C(=O)Nc2ccc(Cl)cc2C)c(Cl)c1	DAX1 inh-1 6.7, hgDAF12 agonist 12 | DAX1 conf 7.2 | SF1 AF2mut Luc 5.4
O=C(Nc1nc2ccc(F)cc2s1)C1=COCCO1	DAX1 inh-1 7.5 | DAX1 conf 7.6 | SF1 AF2mut Luc 3.1
CCC1(O)CC2CN(CCc3c([nH]c4ccccc34)C(C(=O)OC)(c3cc4c(cc3OC)N(C=O)C3C(O)(C(=O)OC)C(OC(C)=O)C5(CC)C=CCN6CCC43C65)C2)C1 (configuration not stated)	DAX1 inh-1 5.2 | DAX1 conf 21.1 | SF1 AF2mut Luc inactive
Cc1cccc(Oc2nc3ccccn3c(=O)c2/C=C(\C#N)C(=O)NC2CCS(=O)(=O)C2)c1C (configuration not stated)	none
CN(CC(=O)N1CCN(c2ccccn2)CC1)S(=O)(=O)c1ccccc1	none
COc1ccc(-n2c(Cc3cccn3C)nnc2SCC(=O)N2CCOCC2)cc1	none
COc1ccc(-c2noc(COc3ccc4c(c3)OCO4)n2)cc1	none
CCN(c1ccccc1C)S(=O)(=O)c1nnc(NC(=O)c2ccco2)s1	DAX1 inh-1 4.8 | DAX1 conf inactive | SF1 AF2mut Luc inactive
CC(/C=N/NC(=O)c1ccccc1F)=C\c1ccccc1	DAX1 inh-1 9.2, hgDAF12 agonist 12.2 | DAX1 conf 9.9 | SF1 AF2mut Luc 4.2
COc1ccc(C(=O)NCCS(=O)(=O)NCCc2ccccc2)cc1	DAX1 inh-1 4.8 | DAX1 conf 3.8 | SF1 AF2mut Luc inactive
COc1cccc(C=Cc2nccc3ccccc23)c1OC	DAX1 inh-1 6.1, hgDAF12 agonist 11.0 | DAX1 conf 3.8 | SF1 AF2mut Luc inactive

Screening data from PubChem.
